# Source: PubChem BioAssay (several laboratories)
# The list is not random: actives were taken first. Their share in the collection is about 2.7%.
# SENP8 block-1: SENP8 protease inhibition; actives 1.2% (n = 330,000); Q96LD8; inhibition, % at 10 µM; AID 2540; purified SENP8, Z-RLRGG-aminoluciferin cleavage, luminescence; in the data active = inhibition above about 50%
# SENP8 block-2: inhibitors of human SENP8 protease; recombinant SENP8, Nedd8 substrate fluorescence; inhibition, % at 20 µM; actives 0.64% (n = 360,000); AID 602440; in the data active = inhibition mostly above about 40%, no sharp cut-off; inactive = mostly below about 27%
# SENP7 inh: SENP7 protease inhibition; AID 434973; actives 1.5% (n = 330,000); recombinant SENP7, Z-RLRGG-aminoluciferin luminescence, 40 min; Q9BQF6; inhibition, % at 5 µM;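 active = inhibition above about 50% at the single test dose, limit read from the data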;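 note: plate controls were DMSO with enzyme for no effect and no enzyme buffer wells for full effect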
# HSP90 refold inh: blocks HSP90-mediated luciferase refolding in reticulocyte lysate | actives 0.91% (n = 290,000) | AID 1789 | Rabbit reticulocyte lysate, luciferase refolding luminescence, 3 h | inhibition, % at 5.6 µM;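 active = inhibition above the screen-wide mean plus 3 SD, computed separately per campaign, cut at about 16% in these data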;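 note: 0% = DMSO wells and 100% = 60 µM geldanamycin wells; inhibitors lower the luminescence because luciferase stays unfolded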
# SENP6 block: blocks the human protease SENP6. Recombinant SENP6 catalytic domain, aminoluciferin luminescence. inhibition, % at 10 µM. actives 1.8% (n = 330,000). AID 2599;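 active = inhibition above about 50% at the single tested dose, limit read from the data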;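 note: plate controls were DMSO wells with enzyme for no effect and DMSO wells lacking enzyme for full effect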
# Target sequence (Q9GZR1 628-1112 limits assumed): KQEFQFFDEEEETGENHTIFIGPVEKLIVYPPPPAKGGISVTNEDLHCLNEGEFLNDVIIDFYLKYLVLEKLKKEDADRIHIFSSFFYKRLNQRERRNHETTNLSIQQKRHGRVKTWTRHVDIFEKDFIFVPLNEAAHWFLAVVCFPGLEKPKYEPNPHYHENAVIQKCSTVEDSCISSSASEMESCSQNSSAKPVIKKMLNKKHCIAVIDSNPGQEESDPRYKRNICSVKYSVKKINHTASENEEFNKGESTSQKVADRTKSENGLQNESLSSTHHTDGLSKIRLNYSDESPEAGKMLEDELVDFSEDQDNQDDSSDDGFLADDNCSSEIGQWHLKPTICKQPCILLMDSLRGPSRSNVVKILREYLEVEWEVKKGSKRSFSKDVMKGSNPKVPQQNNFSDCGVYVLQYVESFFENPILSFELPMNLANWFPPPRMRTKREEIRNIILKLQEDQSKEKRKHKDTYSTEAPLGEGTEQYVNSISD
# SENP8 confirm: human SENP8 inhibition, confirmed. Recombinant SENP8, Z-RLRGG-aminoluciferin luminescence, 60 min. inhibition, % at 12.5 µM. shares compounds with SENP7 inh. AID 488912. actives 40% (n = 6,200);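 active = mean inhibition across replicates above about 50%, limit read from the data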
# SENP6 confirm: confirmation of human SENP6 protease inhibitors; shares compounds with SENP7 inh; recombinant SENP6, Z-RLRGG-aminoluciferin luminescence; inhibition, % at 12.5 µM; actives 58% (n = 6,200); AID 488915
# SENP7 confirm: human SENP7 inhibition, confirmed; shares compounds with SENP7 inh; recombinant SENP7, Z-RLRGG-aminoluciferin luminescence, 40 min; inhibition, % at 12.5 µM; actives 69% (n = 6,200)
# Casp3 SENP sel: inhibits human caspase-3 in SENP selectivity test; shares compounds with SENP7 inh; purified caspase-3, Z-DEVD-aminoluciferin luminescence, 60 min; inhibition, % at 12.5 µM; actives 60% (n = 6,200);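 active = mean inhibition above about 50%, limit read from the data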;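 note: plate controls were enzyme with DMSO for no effect and wells without caspase-3 for full effect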
# Luc interf: counter-screen for SENP inhibitors: luminescence interference. shares compounds with SENP7 inh. AID 488919. inhibition, % at 12.5 µM. Pre-incubated SENP8/Z-RLRGG-aminoluciferin, luciferase luminescence interference. actives 39% (n = 6,200);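 active = mean inhibition above about 50% when retested at one dose, limit read from the data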;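 note: plate controls were DMSO wells with completed reaction for no effect and substrate without enzyme for full effect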
# An asterisk follows results filed as active; · = no result shown.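 Rule for the calls, unless noted: active = mean inhibition above about 50% in the one-dose retest (limit read from the data); inactive = the rest.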
SMILES,SENP8 block-1,SENP8 block-2,SENP7 inh,HSP90 refold inh,SENP6 block,SENP8 confirm,SENP6 confirm,SENP7 confirm,Casp3 SENP sel,Luc interf
Cc1nc(-c2coc3cc(OCC(=O)O)ccc3c2=O)cs1,31,-22,2,8,65*,57*,54*,86*,88*,63*
Fc1cccc2sc(Nc3nnc(-c4ccco4)o3)nc12,17,-339,-6,7,42,·,·,·,·,·
CCOC(=O)c1c(C=O)c(C)n(Cc2ccccc2)c1C,-2,24,-3,1,-16,·,·,·,·,·
O=C1/C(=C/c2cccc(F)c2)Oc2cc(O)ccc21,36,-256,47,-3,52*,70*,64*,81*,44,34
O=C(Nc1ncccc1Cl)c1cc2ccccc2o1,42,6,64*,6,63*,68*,73*,92*,83*,28
Fc1ccc(CSc2ccc(-c3cccs3)nn2)cc1,-14,15,12,-3,-18,·,·,·,·,·
O=C(O)c1ccc(N=NN2CCCCC2)cc1,50,6,45,10,68*,54*,47,85*,57*,66*
CSC(=O)NC12CC3CC(CC(C)(C3)C1)C2,-13,7,4,2,1,·,·,·,·,·
Cc1ccc(C(=O)Nc2nc3ccc(S(C)(=O)=O)cc3s2)o1,33,-235,60*,4,-15,56*,54*,84*,86*,64*
Cc1ccc(OCc2nc(-c3ccccc3)no2)cc1,12,10,32,-4,56*,16,24,65*,26,7
Cc1cc(=O)c(C(=O)c2ccccc2)c(C)o1,-3,13,9,·,-12,·,·,·,·,·
CN(CCO)c1nc(N)c2c(N)nc3c(c2c1C#N)CC(=O)N3Cc1cccs1,-3,-386,32,3,74*,-23,-15,-11,-11,-6
COc1ccc(-n2c(NC(=O)c3ccc(Br)o3)c(C#N)c3nc4ccccc4nc32)cc1,·,·,·,4,·,·,·,·,·,·
Nc1cccc(-c2cn3cc(C(F)(F)F)cc(Cl)c3n2)c1,70*,-28,86*,8,82*,84*,84*,97*,86*,86*
O=C(O/N=C1/CCSc2ccccc21)c1ccccc1,79*,-18,74*,-4,89*,90*,89*,98*,79*,75*
C(=C\c1ccccc1)/CN1CCN(C(c2ccnc3ccccc23)c2nnnn2-c2ccc3c(c2)OCCO3)CC1 (configuration not stated),·,-12,·,·,·,·,·,·,·,·
Cc1ccc2oc(-c3ccccc3)nc2c1,88*,-28,93*,-5,95*,-5,75*,100*,46,9
CC1CCC/C(=C\Nc2ccc(C(=O)O)c(O)c2)C1=O (configuration not stated),28,-11,-12,-2,48,·,·,·,·,·
COc1ccc(N=C2NN=C(c3ccc4c(c3)OCCO4)CS2)cc1,-7,-19,3,9,-24,·,·,·,·,·
CC(=O)c1sc(N/N=C/c2cccc([N+](=O)[O-])c2)nc1C,-12,19,4,-3,-15,·,·,·,·,·
CCN(C(=S)NC(=O)c1ccco1)c1cccc2ccccc12,33,-483,23,·,70*,13,17,9,3,5
COc1cc(/C=N/NC(=O)CNC(=O)/C=C/c2ccco2)cc(OC)c1OC,-2,-3,2,-1,-1,·,·,·,·,·
Cc1cccc(/C=N/NC(=O)C(C)Nc2cccc3ccccc23)n1 (configuration not stated),78*,-20,-5,4,88*,-20,-6,0,-6,-3
Nc1ccc(N=Nc2ccc(O)cc2)c(N)n1,·,-22,·,·,·,·,·,·,·,·
O=C(c1ccc(Br)o1)N1CC=C(c2ccccc2)CC1,-18,15,-4,·,-14,·,·,·,·,·
SMILES,SENP8 block-1,SENP8 block-2,SENP7 inh,HSP90 refold inh,SENP6 block,SENP8 confirm,SENP6 confirm,SENP7 confirm,Casp3 SENP sel,Luc interf
COc1ccc(NC(=O)CCNC(=O)Cn2cnc3sc4c(c3c2=O)CCCC4)c(OC)c1,-8,9,-1,-2,-35,·,·,·,·,·
CCOc1ccc(C(=O)Nc2nc(C)c(C(=O)OC)s2)cc1,43,-113,92*,7,54*,31,30,36,50,12
Cc1cccc(C(=O)Nc2sc3c(c2C#N)CCCCC3)c1,33,-24,77*,4,16,30,21,16,31,-2
O=C(NCc1nnc(SCc2ccccc2)n1-c1ccccc1)C12CC3CC(CC(C3)C1)C2,-6,8,-2,-1,-11,·,·,·,·,·
CCN(Cc1ccccc1)S(=O)(=O)c1ccc(S(=O)(=O)N2CCN(CCC#N)CC2)cc1,3,4,10,3,1,·,·,·,·,·
O=c1cc(-c2ccccc2)oc2cc(O)c(O)c(O)c12,10,0,-3,·,6,·,·,·,·,·
CC(=O)Nc1cccc(N/C=C(\C=O)c2nc3ccccc3o2)c1,-4,-288,-3,0,-26,·,·,·,·,·
Cc1ccc(-c2nc(N/N=C/c3cccnc3)c3ccccc3n2)cc1,87*,-69,90*,0,88*,45,77*,76*,84*,21
COc1c(OC(C)=O)ccc(/C=C/c2ccc3ccccc3n2)c1[N+](=O)[O-],89*,19,91*,-2,94*,86*,97*,99*,84*,41
CCOc1ccc(OCc2ccc(C(=O)NN=Cc3ccc[nH]3)cc2)cc1,71*,-338,93*,·,93*,-1,0,3,16,29
O=C(Nc1ccccc1)NC1(C(=O)NCc2cccs2)CCCCC1,0,11,-5,1,-5,·,·,·,·,·
Cc1ccc2c(c1)COc1c3ccc(C(=O)N[C@@H](CO)C(C)C)cc3nn1-2,-8,-239,2,·,-11,·,·,·,·,·
O=C(NC(=S)Nc1nc2ccc(F)cc2s1)c1ccco1,12,12,62*,2,69*,13,13,10,4,2
COc1ccc(C(C)(C)C)cc1NC(=O)CNc1cccc2ccccc12,48,-331,25,5,77*,12,10,9,4,2
CCCCn1c(N)c(N(CCOC)C(=O)COC(=O)c2ccccc2OCC)c(=O)[nH]c1=O,7,5,-8,2,0,·,·,·,·,·
NS(=O)(=O)c1ccc(Nc2ccc([N+](=O)[O-])c3nonc23)cc1,-1,39,-3,-3,27,·,·,·,·,·
